Screens deposited in PubChem BioAssay by National Center for Advancing Translational Sciences (NCATS).
DT40 TDP1 CPT = DT40-hTDP1 cell growth loss with CPT. Potency, µM (highest dose often 46.2 µM), for the others: at the top dose activity change, negative = growth inhibition, hits mostly inhibitors. AID 686979. chicken DT40 Tdp1-/-;hTDP1 cells + 20 nM CPT, ATP luminescence, 48 h. 420,000 tested, 12% active; also: potency is read from the fitted curve at half-maximal effect; nearly all actives have a fitted effect of over 55% in size
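Chicken DT40 Tdp1-/- cells complemented with human TDP1, 400 cells/well, exposed to compounds plus 20 nM camptothecin for at least 48 h at 37 C; viability read as ATP content by CellTiter-Glo luminescence.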
ELG1 DNA repair = blocks ELG1-dependent DNA repair in HEK293T cells; Potency, µM (doses to about 46.1 µM), inactives show at the top dose activity change, negative = inhibition, actives largely listed as inhibitors; 330,000 tested, 2.3% active; AID 504467; HEK293T ELG1-luciferase reporter, luminescence, 16 h; DNA damage induced by 5-fluorouridine; also: potency is read from the fitted curve at half-maximal effect; nearly all actives have a fitted effect of over 55% in size
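Reporter activity after DNA damage by 5-fluorouridine is monitored. Compound-treated cells incubate 16 hr at 37 °C, then ONE-Glo is added for 30 min before luminescence reading.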
RORgamma inh = inhibitors of mouse ROR gamma transcriptional activity; Potency, µM (highest dose often 53.6 µM), for the others: at the top dose activity change, negative = inhibition, hits mostly inhibitors; Drosophila S2 Gal4-RORgamma UAS-luciferase reporter, 20 h; 310,000 tested, 5.4% active; P51450; also: potency is read from the fitted curve at half-maximal effect; nearly all actives have a fitted effect of over 60% in size
Target sequence (P51450 whole entry, looked up, the tested form may be a part): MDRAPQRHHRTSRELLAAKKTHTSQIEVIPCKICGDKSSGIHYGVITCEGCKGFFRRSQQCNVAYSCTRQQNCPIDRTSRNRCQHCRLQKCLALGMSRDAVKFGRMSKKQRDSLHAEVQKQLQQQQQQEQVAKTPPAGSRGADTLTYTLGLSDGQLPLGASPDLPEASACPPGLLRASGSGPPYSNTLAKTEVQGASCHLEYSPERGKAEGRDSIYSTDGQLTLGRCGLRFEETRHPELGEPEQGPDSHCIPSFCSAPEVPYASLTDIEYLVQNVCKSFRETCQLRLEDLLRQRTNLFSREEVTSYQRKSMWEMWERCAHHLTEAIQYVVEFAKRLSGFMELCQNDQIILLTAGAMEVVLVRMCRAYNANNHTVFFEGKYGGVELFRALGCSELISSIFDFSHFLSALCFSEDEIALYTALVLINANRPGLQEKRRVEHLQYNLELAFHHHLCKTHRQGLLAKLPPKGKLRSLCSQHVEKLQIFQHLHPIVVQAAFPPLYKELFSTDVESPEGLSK
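Stably transfected Drosophila Schneider cells are the test system, with ROR gamma fused to Gal4 and luciferase under UAS control; luminescence is read after 20 hr of 700 uM copper sulfate induction at ambient temperature.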
TDP1 cell noCPT = qHTS for Inhibitors of human tyrosyl-DNA phosphodiesterase 1 (TDP1): qHTS in cells in absence of CPT; Potency, µM (doses to about 46.2 µM), for the others: at the top dose activity change, negative = growth inhibition, actives largely listed as inhibitors; 420,000 tested, 15% active; DT40 Tdp1-/- hTDP1 cells, no CPT, ATP luminescence, 48 h; also: potency is read from the fitted curve at half-maximal effect; nearly all actives have a fitted effect of over 55% in size
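DT40 Tdp1-/-;hTDP1 cells, no CPT (DMSO vehicle only), 400 cells/well; compounds pin-transferred; ≥48 hr, 37 °C; CellTiter-Glo 30 min RT dark, luminescence read.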
IL-1B inflam inh = inhibitors of inflammasome signaling (IL-1 beta secretion); THP-1 LPS/ATP IL-1B secretion, AlphaLISA, 16 h; hits give low values; activity change, % at 57.5 µM; 360,000 tested, 4.7% active; in the data active = activity change below about -50%; inconclusive = mostly about -30% to -49%
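THP-1 cells pretreated 1 hr with compounds (up to 57.5 uM final), then stimulated with LPS (250 ng/mL final) plus ATP (1.25 mM final); secreted IL-1B measured by AlphaLISA after 16 hr, decreased signal indicating inhibition.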
Gal4-VP16 FLuc = inhibits Gal4-VP16 luciferase reporter, ROR gamma counter-screen; Drosophila S2 Gal4-VP16 UAS-luciferase, luminescence, 20 h; Potency, µM (highest dose often 53.6 µM), for the others: at the highest dose activity, negative = inhibition, usual class: inhibitors; 310,000 tested, 3.5% active; AID 2546;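 also: Gal4-VP16 expression switched on by copper sulfate through the metallothionein promoter; potency is read from the fitted curve at half-maximal effect; nearly all actives have a fitted effect of over 50% in size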
Active calls of the source: *; i = inactive; u = inconclusive; x = no result given; [ ] = dose if it differs, or a comment. Rows were chosen to be rich in hits. Some 21% of all compounds tested hit in one or more screens of this group. Unless noted, calls follow the shape of the dose curve; as a rule, active = well fitted curve in the direction sought with a large enough effect; inconclusive = small, poorly fitted or top-dose-only effect, or another doubt; inactive = no such curve, though single readings can be large; an effect the other way counts as inactive or inconclusive. % is scaled to controls: 0 for no effect and ±100 for the full control effect.

SMILES	DT40 TDP1 CPT	ELG1 DNA repair	RORgamma inh	TDP1 cell noCPT	IL-1B inflam inh	Gal4-VP16 FLuc
CCOc1ccc(C(=O)NC(=S)Nc2ccc(N3CCCCC3)cc2)cc1[N+](=O)[O-]	12µM*	-4%	3.2µM*	u	9	4µM*
CN(C)c1ccc(/C=C/c2cc3ccccc3cn2)cc1	0.45µM*	x	x	0.45µM*	x	x
C[C@@H]1CN([C@@H](C)CO)C(=O)CCCn2cc(nn2)CO[C@H]1CN(C)S(=O)(=O)c1cn(C)cn1	-1%	x	x	-10%	-1	x
O=C1NC2(CCCCCC2)C(=O)N1Cc1c(F)cccc1Cl	-1%	-3%	17%	-1%	10	-1%
Cc1ccccc1OCC(=O)Nc1ccc(N2CCOCC2)cc1N1CCOCC1	u	-29%	x	u	-2	x
COc1ccc(NS(=O)(=O)c2cc(NC(=O)CCc3ccc(OC)c(OC)c3)ccc2N2CCOCC2)cc1	-28%	x	x	5%	-12	x
COCCn1c(=O)c(-c2ccc(OC)cc2)nc2cnc(Oc3ccccc3)nc21	5%	x	3%	-15%	x	-1%
O=C(NCCC1CCCCN1S(=O)(=O)c1ccccc1)C(=O)Nc1ccccc1F (stereo not drawn)	18µM*	u	x	23µM*	14	x
Cc1c(C(=O)Nc2nc3ccccc3[nH]2)oc2ccccc12	21µM*	u	0.89µM*	23µM*	17	5µM*
CCCCN(CC)C(=O)CSc1nc2n[nH]c(C)c2c(=N)n1-c1cccc(Cl)c1	12µM*	x	x	10µM*	x	x
CN(C)c1ccc(CNC(=O)/C=C/[C@H]2O[C@@H](n3ccc(=O)[nH]c3=O)[C@H](O)[C@@H]2O)cc1	7%	x	x	-4%	0	x
CCN(CC)S(=O)(=O)c1ccc(N2CCCC2)c(NS(=O)(=O)c2ccccc2)c1	23µM*	7%	29%[10 µM]	u	15	-11%
Cc1cc(O)c2c(c1)OC1(C)CCC3C(C)(C)CCCC34COC2C14 (stereo not drawn)	x	x	3%	x	x	u
COc1ccc([C@H]2/C=C\CN(C(=O)c3ccc(C)cc3)[C@@H](C)C(=O)N2Cc2ccc(F)cc2)cc1	u	x	x	21µM*	-6	x
C/C(=N\NC(=O)c1ccccc1O)C1CC1	-1%	u	u	-13%	16	7%
CCOc1cccc(CN2CCCC(N3CCN(c4cccc(Cl)c4)CC3)C2)c1O (stereo not drawn)	-15%	-22%	4%	u	-72*	-16%
Cc1ccc(S(=O)(=O)N(C)C)cc1NC(=S)NC(C)CCCC(C)C (stereo not drawn)	26µM*	-17%	18µM*	u	-73*	u
COc1cccc(/C=N/Nc2ncnc3c2ncn3Cc2ccccc2)c1O	3.7µM*	u	u	4.6µM*	-52*	u
CCOc1cc(C(=O)NCc2ccc3c(c2)OCO3)cc(OCC)c1OCC	4%	-13%	18%	-16%	-19	5%
CCC(C)NC(=O)CCC(=O)N1Cc2ccccc2Oc2ncccc21 (stereo not drawn)	-11%	x	x	-15%	x	x
CCC(C)NC(=O)c1c2c(nc3ccccc13)C(=O)N(C1CCCCC1)C2 (stereo not drawn)	-13%	x	x	-24%	x	x
COc1ccc(-n2c(=O)c(-c3ccc(F)cc3)nc3cnc(OC)nc32)cc1	u	x	-11%	u	x	7%
CCOC(=O)C(CCc1ccccn1)c1ccccc1 (stereo not drawn)	u	x	x	u	-1	x
Cc1ccc(NC(=O)Cc2c(Cl)cccc2Cl)cc1S(=O)(=O)N(C)C	u	u	41%	16µM*	0	-1%
CN(CCCN1CCOCC1)C(=O)c1ccc2nc(Cc3cccc(Cl)c3)oc2c1	u	15µM*	-1%	u	i	-3%
SMILES	DT40 TDP1 CPT	ELG1 DNA repair	RORgamma inh	TDP1 cell noCPT	IL-1B inflam inh	Gal4-VP16 FLuc
CCOC(=O)c1sc(C)c2c(=O)n(Cc3ccc(Cl)cc3)c(C)nc12	23µM*	u	43%	16µM*	0	-2%
C=CC(=O)N1C(=O)c2ccccc2S1(=O)=O	x	x	17%	x	x	-15%
COC(=O)Nc1cc(C(=O)c2ccc(Cl)cc2Cl)c[nH]1	-2%	12%	-3%	-25%	-8	-2%
O=[N+]([O-])c1ccc(Cl)c(S(=O)(=O)/N=C(/Sc2ccc(Br)cc2)c2ccccc2)c1	6.3µM*	x	x	2.8µM*	x	x
Cc1cc2cc(CN(CC3CCCO3)C(=S)Nc3ccccc3)c(=O)[nH]c2cc1C (stereo not drawn)	6.5µM*	u	-9%[10 µM]	5.8µM*	-15	4%
O=S(=O)(Nc1nc2ccccc2nc1N1CCc2ccccc2C1)c1ccc(Cl)cc1	u	u	33%[10 µM]	u	-9	u
CCCCCCn1c(CN2CCCCC2CC)nc2c1c(=O)n(C)c(=O)n2C (stereo not drawn)	23µM*	4%	3%	13µM*	23	3%
CC(C)NC(=O)C1(C)CN(S(C)(=O)=O)CC(=O)N1CCc1ccccc1 (stereo not drawn)	5%	x	x	12%	0	x
CN(C)c1ccc(N2C(=NC(=O)CC3CCCCC3)SC3CS(=O)(=O)CC32)cc1 (stereo not drawn)	-8%	5%	-2%	2%	-20	4%
O=C(/C=C/c1cccc(Cl)c1)c1nc2ccccc2[nH]1	12µM*	u	3.2µM*	9.2µM*	-17	u
CCCCn1cc(S(=O)(=O)c2ccc(CC)cc2)c(=O)c2cc(F)c(N3CCCC(C)C3)cc21 (stereo not drawn)	23µM*	x	x	23µM*	x	x
COc1ccc(NC(=O)CCS(=O)(=O)c2cc3c4c(c2)CCN4C(=O)CC3)cc1OC	-16%	x	x	-4%	x	x
O=C(COc1ccc(S(=O)(=O)N2CCCC2)cc1)Nc1ccc2c(c1)OCCO2	-5%	-1%	12%	-39%	12	-2%
COc1ccc(/C=C/C(=O)c2ccoc2)cc1	u	u	9%	u	u	4%
CCn1cc(/C=N\NC(=O)c2ccc3c(c2)c(C)c(C)n3Cc2ccccc2)c(C)n1	13µM*	-8%	u	16µM*	-13	u
COc1ccc(-c2noc(CSc3nnc(CCc4ccccc4)n3-c3ccccc3)n2)cc1OC	15µM*	u	-1%	16µM*	-10	-7%
COc1ccc(CN2C(=O)CCC2(C)c2nnnn2-c2ccc3c(c2)OCCO3)cc1OC (stereo not drawn)	-10%	x	x	-7%	15	x
COCCNC(=O)C(=O)N/N=C(\C)CC(=O)Nc1ccc2c(c1)OCO2	-13%	6%	3%	u	9	24%
COc1cc2c(c(OC)c1OC)-c1ccc(OC)c(=O)cc1[C@@H](N(C)CC#CCO)CC2	0.21µM*	u	-15%	0.18µM*	48	-1%
COCCN(C(=O)CCC(=O)Nc1ccccn1)C(C(=O)NCCC(C)C)c1ccc(F)cc1 (stereo not drawn)	3%	-2%	13%	-6%	5	-1%
